{
  "source": "PubChem BioAssay AID2163",
  "about": "(National Center for Advancing Translational Sciences (NCATS), 2009)",
  "note": "The other results are listed elsewhere or left out. The source made the active and inactive calls.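 How the source made its calls: active means compounds that slowed 12-hLO product formation enough to yield a measured IC50 potency; inactive means the rest.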",
  "data": [
    {"target": "Polyunsaturated fatty acid lipoxygenase ALOX12 (Homo sapiens) (UniProt P18054)", "sequence (P18054 whole entry, looked up)": "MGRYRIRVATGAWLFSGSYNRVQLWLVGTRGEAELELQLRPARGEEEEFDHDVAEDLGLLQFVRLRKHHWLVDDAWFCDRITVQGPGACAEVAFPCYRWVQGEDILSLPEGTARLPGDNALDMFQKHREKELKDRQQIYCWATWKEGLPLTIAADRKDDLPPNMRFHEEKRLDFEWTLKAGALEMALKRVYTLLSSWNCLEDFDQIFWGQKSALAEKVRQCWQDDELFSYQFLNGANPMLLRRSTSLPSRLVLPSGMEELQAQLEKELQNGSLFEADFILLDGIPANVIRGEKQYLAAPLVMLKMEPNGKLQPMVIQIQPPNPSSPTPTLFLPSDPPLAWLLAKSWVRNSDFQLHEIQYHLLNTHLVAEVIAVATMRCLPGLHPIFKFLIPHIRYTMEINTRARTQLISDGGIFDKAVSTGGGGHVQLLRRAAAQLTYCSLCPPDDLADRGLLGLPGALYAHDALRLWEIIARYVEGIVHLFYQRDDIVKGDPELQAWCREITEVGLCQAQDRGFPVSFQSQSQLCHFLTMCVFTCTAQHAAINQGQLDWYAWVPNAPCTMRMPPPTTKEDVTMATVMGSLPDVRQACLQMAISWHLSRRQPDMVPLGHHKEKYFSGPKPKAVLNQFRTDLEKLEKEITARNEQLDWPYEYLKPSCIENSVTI", "experiment": "Cuvette-Based Assay for Inhibitors of 12-hLO (12-human lipoxygenase): 8HQ Series - Round 1", "conditions": "purified 12-hLO, cuvette UV 234 nm product formation", "procedure": "Assay Provider: Holman, T.R., University of California, Santa Cruz Screening Center PI: Austin, Christopher P. Screening Center: NIH Chemical Genomics Center The enzyme activity of 12-hLO was determined by a direct measurement of product formation by monitoring the absorbance at 234 nm in a 2 mL cuvette. IC50 values of inhibitors were obtained by measuring the enzymatic rate at a variety of concentrations (Carroll et al, Segraves et al).\nFor control experiments, 2 mL of substrate buffer (10 uM arachidonic acid / 25 mM HEPES / 0.01% (v/v) Triton X-100, pH 8.0) was aliquoted in a cuvette with a magnetic stir bar. After equilibrium was ensured, an aliquot of inhibitor solvent was added (DMSO), and equilibrium was once again assured. The reaction was started by adding enzyme to the cuvette and the reaction was followed until completed. The inhibition experiments were performed as above, except the actual inhibitory compound was added instead of vehicle. To achieve an IC50, typically 5 concentrations of the inhibitor were studied. If the inhibitor concentration was constant, then five different reaction volumes were used. […] 3; No change in absorbance ensured. […] 5; No change in absorbance ensured. […]", "values": [
      {"smiles": "CC(=O)NC(c1cccs1)c1cc(Cl)c2cccnc2c1O", "note": "(stereo unspecified)", "Potency": "1000 nM (active)"}
    ]}
  ]
}
